Our source for the Potency and activity change, positive = activation values is PubChem BioAssay AID1458 (National Center for Advancing Translational Sciences (NCATS), 2008).

In all, about 210,000 compounds went through this assay and about 5,900 (2.8%) were called active. A call without a number means that no potency is given here. Inconclusive results (about 5%) are left out. Calls come from the whole dose curve; as a rule, active = well fitted activation curve with a large enough effect; inconclusive = small, poorly fitted or top-dose-only effect; inactive = no such curve, though single readings can be large or run the other way. The full list was thinned out, with actives kept by preference.
Potency is the fitted concentration of half-maximal effect.

The assay is described as follows: qHTS Assay for Enhancers of SMN2 Splice Variant Expression. Note: nearly all actives have a fitted effect of over 55% in size. As to conditions: HEK293 SMN2-luciferase splicing reporter, luminescence, 30-36 h; series mostly up to 46.1 µM. The method, boiled down:
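HEK293 cells carry an SMN2 minigene-luciferase reporter in which exon 7 inclusion puts luciferase in frame. Cells were seeded at 2000 cells/well, attached for 10-12 hours, then exposed to compounds for 30-36 hours at 37C before ONE-Glo luminescence.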
(qHTS replaces the single test concentration by a dilution series.)
With `COc1cc(NC(=O)CN(C)S(=O)(=O)c2ccc3nc(C)sc3c2)cc(OC)c1`, the Potency result is “inactive”. As to `Cc1cc(C)nc(Nc2cc([N+](=O)[O-])ccc2C)n1`, the Potency entry is “inactive”. As for `COc1ccc(/C=N\NC(=O)c2sc(N)nc2C)cc1OC`, the Potency entry is “inactive”. With `COc1ccc(Cl)cc1C(=O)NCc1cn(C)nc1C`, the Potency result is “inactive”. Same read-out and setting: for `Cc1ccccc1Nc1nnc(SCC(=O)c2cc3ccccc3o2)s1` the value was “inactive”; for `COc1ccc(CCNC(=O)CCCCn2c(=O)c3ccccc3n(Cc3ccccc3)c2=O)cc1OC`, “inactive”; for `COc1cc(/C=C/CO)cc(OC)c1O[C@@H]1O[C@H](CO)[C@@H](O)[C@H](O)[C@H]1O`, “inactive”. Same read-out and setting: then `COc1cccc(-c2nc3cc(C)ccc3o2)c1`, with 11.2 µM (active). Turning to `CC(C)(C)NC(=O)CSC(=Nc1ccccc1F)NC#N`, the Potency is 20 µM (active).

For `CCOC(=O)c1cc(NC(=O)c2ccc(F)cc2)c(=O)n2c1oc1ccccc12`, the Potency entry is “inactive”. Still for that read-out and setting: for `Cc1ccc(-c2nc3ccccn3c2Nc2c(C)cccc2C)o1` the value was “inactive”. On the same count and under the same terms, then `CS(=O)(=O)c1ccc2nc(NC(=O)C3CCCCC3)sc2c1`, with “inactive”; and `Cc1cc(C)c2nc(NC(=O)C3CCCO3)sc2c1` (stereo unspecified), with 12.6 µM (active). Still for that read-out and setting: then `Cc1ccsc1CN(C(=O)c1oc2ccc(Br)cc2c1C)C1CCS(=O)(=O)C1` (stereo unspecified), with “inactive”.

Regarding `CCCC(=O)Nc1cccc(-c2cn3ccsc3n2)c1`, the Potency entry is “inactive”. Same read-out and setting: then `O=C(NCc1ccccn1)Nc1ccc(F)cc1`, with “inactive”; and `CCOc1ccc(N(CC)C(=O)c2cc3c(=O)oc4ccccc4c3s2)cc1`, with “inactive”; and `COc1ccc(C(=O)Nc2cccnc2)cc1C(=O)Nc1cccnc1`, with “inactive”.

For the compound `Clc1ccc(Nc2nc(-c3cccs3)cs2)nc1`, the Potency is 14.1 µM (active). On the same count and under the same terms, then `Cc1ccc(F)cc1NC(=O)c1ccc2c(c1)OCO2`, with “inactive”; and `CCC(=O)N1N=C(c2ccc(OC)cc2)CC1c1cn(-c2ccccc2)nc1-c1cccs1` (stereo unspecified), with “inactive”; and `Cc1nc(SCCOc2ccc(Cl)cc2)[nH]c(=O)c1Cc1ccccc1`, with “inactive”. Take `CC(C)Nc1nnc(SCC(=O)c2c[nH]c3ccccc23)s1`: the activity change, positive = activation was -12.7% [at 1.84 µM] (inactive).

Take `COc1cccc(/C=C/C(=O)Nc2ccc3c(c2)OCCO3)c1`: the Potency was 11.2 µM (active).

Turning to `Cc1ccc(C)c(Cn2c(CCCNC(=O)C3CCCCC3)nc3ccccc32)c1`, the Potency result is “inactive”. Still for that read-out and setting: for `CCOC(=O)c1ccc(N2C(=O)c3[nH]nc(-c4ccccc4)c3C2c2ccc(C(C)C)cc2)cc1` (stereo unspecified) the value was “inactive”. With `Cc1ccccc1-c1nc(CS(=O)(=O)CC(=O)Nc2cc(Cl)cc(Cl)c2)c(C)o1`, the Potency result was “inactive”. The same measure, in the same setting: for `O=C(NC(=O)N1CCOCC1)c1ccccc1` the value was “inactive”; for `COc1ccc(-c2cn3cccnc3n2)cc1`, 12.6 µM (active).

Consider `CCN1CCc2nc3sc(C(=O)Nc4ccccc4OC(F)(F)F)c(N)c3cc2C1`, for which the Potency entry was “inactive”. On to `COc1ccc(/C=C/C(=O)Nc2ccc3c(c2)OCCO3)cc1OC`, for which the Potency entry is “inactive”. The same measure, in the same setting: for `Cc1nn(C)cc1C(=O)NNC(=S)Nc1ccc(Cl)cc1` the value was “inactive”; for `CCOc1ccc2nc(C(=O)N3CCCC(C)C3)sc2c1` (stereo unspecified), 2.82 µM (active); for `O=C(Nc1ccc2c(c1)OCCO2)C1CCCN(c2ncccn2)C1` (stereo unspecified), 3.98 µM (active). As to `Nc1nc(NCCCN2CCOCC2)nc(Nc2ccccc2)c1[N+](=O)[O-]`, the Potency result is “inactive”. In the case of `COc1ccc(-c2cc(C(F)(F)F)nc(SCC(=O)N(C)Cc3ccccc3)n2)cc1OC`, the Potency result was “inactive”. The same measure, in the same setting: then `COc1cccc(C(=O)Nc2ccc(NC(=O)c3ccco3)cn2)c1`, with “inactive”; and `CCOC(=O)c1c(NC(=O)CCl)sc(C(=O)N(CC)CC)c1C`, with “inactive”; and `CC(=O)c1ccc(NC(=S)NC(=O)CC(C)C)cc1`, with 7.94 µM (active).

Take `COc1cc2[nH]c(=O)n(Cc3ccc(C(=O)NCc4ccc(C)cc4)cc3)c(=O)c2cc1OC`: the Potency entry is “inactive”.

As for `Cc1cc(C)c(NC(=O)CCc2c(C)nc3c(c(C)nn3C(C)(C)C)c2C)c(C)c1`, the Potency entry was “inactive”. On to `CCc1ccc(CN(Cc2ccco2)C(=O)c2ccccc2Cl)cc1`, for which the Potency result is “inactive”. Same read-out and setting: for `Cc1ccc(C)c(N2CCN(C(=O)CCc3c(C)nc4c(c3C)c(=O)n(C)c(=O)n4C)CC2)c1` the value was “inactive”.

As for `Cc1cccc(N(CC(=O)Nc2ccc(-c3nc4ccc(C)cc4s3)cc2)S(C)(=O)=O)c1`, the Potency result is “inactive”. Consider `CCN(CC)C(=O)c1sc2nc(-c3ccccc3)ccc2c1N`, for which the Potency is 7.94 µM (active).

For `Cc1ccc(NC(=O)Nc2ccccc2)c(Br)c1`, the Potency is 12.6 µM (active).

As for `c1ccc2sc(SCCSc3nc4ccccc4s3)nc2c1`, the activity change, positive = activation was -8.26% [at 9.22 µM] (inactive). Regarding `CCCOc1ccc(CNC(=O)C2CCN(c3nn4c(=O)cc(C)nc4s3)CC2)cc1`, the Potency entry was “inactive”.

`C[N+](C)(C)CCNC(=O)c1c(O)c2c([nH]c1=O)CCCC2`: the Potency entry was “inactive”. Still for that read-out and setting: then `Cc1ccc(C(=O)Cc2nnc(C)s2)cc1`, with 12.6 µM (active).

In the case of `Cc1n[nH]c(=S)n1/N=C/c1ccc(Br)o1`, the Potency result is “inactive”. Same read-out and setting: then `COc1cc(NS(=O)(=O)c2cccs2)cc(OC)c1`, with “inactive”.

Turning to `COc1ccc(NC(=O)CNC(=O)Cn2ccc3ccccc3c2=O)c(OC)c1`, the Potency result is “inactive”. On the same count and under the same terms, for `CN(c1ccc(C(=O)NCc2ccccn2)cc1)S(C)(=O)=O` the value was “inactive”; for `CC(C)c1ccc(NS(=O)(=O)c2ccc3[nH]cc(C(=O)NC4CCCC4)c(=O)c3c2)cc1`, “inactive”. On to `COc1cccc2c1cc1c(=O)n(CC(=O)N3CCN(c4ccccc4)CC3)nc(C)n12`, for which the Potency entry was “inactive”.

`CCS(=O)(=O)c1nc(S(=O)(=O)c2ccc(C)cc2)c(NCc2ccc(Cl)cc2)s1`: the Potency result is “inactive”.

Turning to `Cc1cc(C)c2nc(NC(=O)c3ccc4c(c3)OCO4)sc2c1`, the Potency result was “inactive”. Still for that read-out and setting: for `COCCn1c(CCC(=O)Nc2cc(C)ccc2C)nc2cccnc21` the value was “inactive”. Regarding `O=C(Nc1ccc2c(c1)OCO2)c1ccc(N2C(=O)c3ccccc3C2=O)cc1`, the Potency result is “inactive”. On the same count and under the same terms, for `Cc1ccc(NC(=O)C(Cc2ccccc2)NS(=O)(=O)c2ccc3c(c2)oc(=O)n3C)cc1C` (stereo unspecified) the value was “inactive”; for `CCOC(=O)C(Cc1ccccc1)NC(=O)CCc1c(C)nc2c(c(C)nn2-c2ccc(C)c(C)c2)c1C` (stereo unspecified), “inactive”.

For `Cc1ccc2oc(C(=O)Nc3ccc(S(=O)(=O)N4CCCCCC4)cc3)cc(=O)c2c1`, the Potency entry is “inactive”. Turning to `C=C1O[C@@](CO)(n2cnc3c(N)ncnc32)[C@H](O)[C@@H]1O`, the Potency entry was “inactive”. Still for that read-out and setting: for `COc1ccc(CCNc2nc(-c3cccc(NC(C)=O)c3)cs2)cc1OC` the value was “inactive”; for `O=C(CN1C(=O)COc2ccccc21)NCCN1CCc2ccccc2C1`, 7.08 µM (active).
